Records with an inconclusive call do not appear. Entries that show only a call come without a potency. Active and inactive are the calls of the source. The call rests on the fitted dose curve; in most records, active means well fitted curve in the direction sought with a large enough effect; inconclusive means small, poorly fitted or top-dose-only effect, or effect the other way, or another doubt; inactive means no such curve, though single readings can be large or run the other way.

This passage reports Potency results from PubChem BioAssay AID1568 (National Center for Advancing Translational Sciences (NCATS), 2009).

The nature of the experiment: Cell Viability Secondary Assay to Characterize qHTS Inhibitors of the Interaction of Thyroid Hormone Receptor and Steroid Receptor Coregulator 2. The note with it: cell viability counter-screen, qHTS titration; series mostly up to 29.9 µM. The text has this:
NIH Molecular Libraries Probe Production Network [MLPCN]
NIH Chemical Genomics Center [NCGC]
Assay Provider: R. Kip Guy, St. Jude Children's Research Hospital
Thyroid receptor (TR) regulates many homeostatic processes including basal metabolism, cardiovascular function, body weight, and lipid trafficking. TR modulators are potential therapeutics for obesity and hyperlipidemias but current thyroid analogs have undesirable side effects, particularly cardiac stimulation. This secondary assay characterized selected actives identified in the qHTS for Inhibitors of the Interaction of Thyroid Hormone Receptor and Steroid Receptor Coregulator 2. The human follicular thyroid carcinoma cell line WRO (kindly provided by Dr. M. D. Ringel) stably expresses TRbeta and a luciferase reporter gene fused to TR response element. The effect of compounds on the viability of these cells was assessed by measuring ATP levels. Compounds that reduce cell viability are likely cytotoxic.
NCGC Assay Protocol Summary:
Cells were maintained in RPMI 1640 culture medium supplemented with 10% heat-inactivated FBS, 0.33 mg/ml hygromycin, 0.33 mg/ml geneticin, 50 units/ml penicillin, 50 ug/ml streptomycin. Cells were harvested and resuspended at 330,000 cells/ml in assay medium (50% DMEM 50% F-12 medium without Phenol-Red (Cellgro #16-405-CV), L-glutamine, 10% heat inactivated and charcoal treated FBS, 100 uM non-essential amino acid, 50 units/ml penicillin, 50 ug/ml streptomycin). Cells were dispensed at 10,000 cells/30 ul/well into 384 well plates (Corning 3917) and incubated 12 h at 37 C and 5% CO2. Compounds and T3 (100nM final concentration) were added using a pin tool and plates were incubated 16 h incubation at 37 C and 5% CO2. Following incubation, plates were equilibrated at ambient temperature for 30 min, 20 ul of CellTiter-Glo (Promega) was added and luminescence was detected by an EnVision (PerkinElmer).
(In general: Quantitative high-throughput screening tests each substance at several concentrations.)

With `COP(=S)(OC)Oc1ccc([N+](=O)[O-])cc1`, the Potency was 31.6 µM (active). As to `Cc1[nH]n(-c2ccccc2)c(=O)c1C(c1ccc([N+](=O)[O-])cc1)c1c(C)[nH]n(-c2ccccc2)c1=O`, the Potency result was “inactive”. As for `CN1CC[C@@]2(C)c3cc(O)ccc3N(C)C2O1` (stereo not given in full), the Potency is 14.1 µM (active). Then `O=C(O)CC1OCC=C2CN3CCC45C6=CC(=O)C(=O)C([N+](=O)[O-])=C6NC4C1C2CC35` (stereo not given), with “inactive”. As to `CCCCCn1c(N)c(C(=O)NCc2cccs2)c2nc3ccccc3nc21`, the Potency entry was “inactive”.
